Source: PubChem BioAssay AID1159580 (chemical genetic matrix, 2015)
“And” between values parts separate entries of the source, which are not always exact repeats. Equal values may be shown once. About 2,000 (36%) of roughly 5,500 compounds were called active. Not shown: some 18% with an inconclusive outcome. Rule as the data show it: active = normalized growth mostly below about 0.91 (no sharp cut-off); inconclusive = no clear call, values can overlap the other calls; inactive = mostly above about 0.92. This is one part of the list.

Assay: chemical genetic growth profiling, strain panel (AID 1159580);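 also: tested at 20 µM; growth read once vehicle control cultures reached saturation at 30 °C; 1 = growth at the plate median or of vehicle wells; lower values mean less growth of the strain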
Conditions: S. cerevisiae deletion strains, growth OD

Measured: normalized growth

NC(Cc1ccc(Cl)cc1)C(=O)O (stereo not drawn)
inactive: locus YAL013W, strain DEP1, hits give low values 1 | locus YAL021C, strain ccr4, hits give low values 0.989 | locus YAL026C, strain drs2, hits give low values 1.01 | locus YAL030W, strain snc1, hits give low values 0.993 | locus YAL040C, strain CLN3, hits give low values 1 | locus YBL061C, strain skt5, hits give low values 0.999 | locus YBR009C, strain hhf1, hits give low values 0.993 | locus YBR021W, strain FUR4, hits give low values 1.01 | locus YBR023C, strain chs3, hits give low values 0.991 | locus YBR171W, strain sec66, hits give low values 1.01 | locus YBR229C, strain ROT2, hits give low values 0.96 | locus YBR231C, strain swc5, hits give low values 0.997 | locus YBR279W, strain paf1, hits give low values 0.988 | locus YCL011C, strain gbp2, hits give low values 1 | locus YCL016C, strain dcc1, hits give low values 0.989 | locus YCL029C, strain bik1, hits give low values 0.994 | locus YCL061C, strain MRC1, hits give low values 1.01 | locus YCL069W, strain vba3, hits give low values 1 | locus YCR088W, strain abp1, hits give low values 0.999 | locus YDL005C, strain med2, hits give low values 0.989 | locus YDL035C, strain GPR1, hits give low values 0.999 | locus YDL040C, strain nat1, hits give low values 0.996 | locus YDL074C, strain BRE1, hits give low values 0.997 | locus YDL101C, strain DUN1, hits give low values 0.983 | locus YDL134C, strain PPH21, hits give low values 0.952 | locus YDL185W, strain tfp1, hits give low values 0.986 | locus YDL192W, strain arf1, hits give low values 1 | locus YDR001C, strain nth1, hits give low values 1.01 | locus YDR069C, strain doa4, hits give low values 0.988 | locus YDR101C, strain arx1, hits give low values 1.01 | locus YDR137W, strain rgp1, hits give low values 0.998 | locus YDR150W, strain NUM1, hits give low values 0.974 | locus YDR159W, strain sac3, hits give low values 0.976 | locus YDR162C, strain NBP2, hits give low values 1.01 | locus YDR195W, strain ref2 0.971 | locus YDR297W, strain sur2, hits give low values 0.992 | locus YDR318W, strain mcm21, hits give low values 0.987 | locus YDR334W, strain swr1, hits give low values 1.02 | locus YDR335W, strain msn5, hits give low values 1 | locus YDR388W, hits give low values 0.996 | locus YDR392W, strain spt3, hits give low values 0.936 | locus YDR502C, strain sam2, hits give low values 1 | locus YEL003W, strain gim4, hits give low values 1 | locus YEL037C, strain rad23, hits give low values 1.02 | locus YEL061C, strain CIN8 (second series), hits give low values 1.01 | locus YEL061C, strain CIN8, hits give low values 0.99 | locus YER015W, strain faa2, hits give low values 1 | locus YER016W, strain bim1, hits give low values 0.992 | locus YER110C, hits give low values 0.982 | locus YER111C, strain swi4, hits give low values 1.01 | locus YER155C, strain BEM2 (second series), hits give low values 0.975 | locus YER155C, strain BEM2, hits give low values 1.01 | locus YER167W, strain BCK2, hits give low values 0.999 | locus YFR010W, strain ubp6, hits give low values 1.03 | locus YGL078C, strain dbp3, hits give low values 0.988 | locus YGL086W, strain mad1, hits give low values 1.01 | locus YGL167C, strain pmr1, hits give low values 0.997 | locus YGL173C, strain kem1, hits give low values 1 | locus YGL227W, strain vid30, hits give low values 0.999 | locus YGL240W, strain doc1, hits give low values 0.972 | locus YGL248W, strain PDE1, hits give low values 0.987 | locus YGL253W, strain hxk2, hits give low values 1.01 | locus YGR078C, strain PAC10, hits give low values 0.991 and 1 | locus YGR135W, strain pre9, hits give low values 1 | locus YGR229C, strain SMI1, hits give low values 0.993 | locus YGR252W, strain gcn5, hits give low values 0.989 | locus YHR013C, strain ard1, hits give low values 0.994 | locus YHR027C, strain rpn1, hits give low values 0.992 | locus YHR030C, strain SLT2, hits give low values 0.986 and 0.959 | locus YHR079C, strain IRE1 (second series), hits give low values 0.991 | locus YHR079C, strain IRE1, hits give low values 0.986 | locus YHR094C, strain hxt1, hits give low values 0.994 | locus YHR129C, strain ARP1, hits give low values 0.985 | locus YHR142W, strain chs7, hits give low values 1.03 | locus YHR200W, strain rpn10, hits give low values 1 | locus YIL066C, strain RNR3, hits give low values 0.982 | locus YIL073C, strain SPO22, hits give low values 1.02 | locus YIL125W, strain kgd1, hits give low values 0.998 | locus YIR030C, strain dcg1, hits give low values 1 | locus YJL092W, strain hpr5, hits give low values 1.01 | locus YJL095W, strain BCK1 (second series), hits give low values 0.99 | locus YJL095W, strain BCK1, hits give low values 1.02 and 0.993 | locus YJL115W, strain asf1, hits give low values 0.994 | locus YJL129C, strain trk1, hits give low values 1.02 | locus YJL134W, strain LCB3, hits give low values 0.99 | locus YJL154C, strain vps35, hits give low values 1.01 | locus YJL164C, strain tpk1, hits give low values 0.992 | locus YJL166W, strain qcr8, hits give low values 0.991 | locus YJL168C, strain set2, hits give low values 0.994 | locus YJL187C, strain SWE1 (second series), hits give low values 0.975 | locus YJL187C, strain SWE1, hits give low values 0.993 | locus YJR043C, strain POL32, hits give low values 1.01 | locus YJR066W, strain TOR1, hits give low values 0.902
